Measured values: PubChem BioAssay AID751 (NMMLSC, 2007)
In all, about 24,000 compounds went through this assay and about 40 (0.2%) were called active.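 How the source made its calls: active means inhibition of disassembly above about 33% (limit read from the data); inconclusive means likely self-fluorescent, control bead median signal at least 40; inactive means the rest.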 What follows is part of a selection rich in actives, with near analogues and random picks from the rest.

Tested on: 26S proteasome (yeast, GFP-tagged, ATP-dependent disassembly)
Test: blockers of yeast 26S proteasome breakdown – biochemical, bead-based flow cytometry, GFP-tagged proteasome, primary screen (AID 751);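 further: plate controls were ATP control with full disassembly for no effect and ATP-gamma-S intact proteasomes for full effect; higher percent means more bead fluorescence retained so stronger block of disassembly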
Settings: anti-FLAG beads, hits give high values, concentration not given here

Inhibition of disassembly, inactive:
Cc1c2cnn(-c3ccccc3)c(=O)c2c(C)n1CCCC(=O)N1CCN(C)CC1 0.62%, COc1ccccc1NC(=O)CN1CCN(S(=O)(=O)c2ccc(Br)cc2)CC1 -0.52%, CN1CCN(CCCNC(=O)c2cc3c(=O)oc4ccccc4c3s2)CC1 -0.65%, Cc1nnc(SCC(=O)N(C(C)C)C(C)C)nc1C 0.76%, COC(=O)c1ccccc1NC(=O)c1cncc(Br)c1 1.29%, CCOc1cc(S(=O)(=O)NCc2ccc3c(c2)OCO3)ccc1F -0.11%, CCN(CC)CCNC(=O)C1c2ccccc2C(=O)N(C)C1c1cn(C)c2ccccc12 (centres undefined) -2.19%, Cc1ccc(-c2nc(CS(=O)CC(=O)N3CCN(c4ncccn4)CC3)c(C)o2)cc1 (centres undefined) 4.64%, COc1ccc(N2C(=O)C3CCCN3C2c2cc(OC)c(OC)cc2OC)cc1 (centres undefined) 1.25%, CNC(=O)Nc1cc(C(C)(C)C)no1 -0.8%, COc1ccc(-c2nc(CS(=O)CC(=O)N3CCc4ccccc4C3)c(C)o2)cc1 (centres undefined) 1.96%, CCCN(CCC)CCNC(=O)c1cc2c(C)nc3ccccc3c2o1 5.25%, CCOC(=O)C1C(=O)C=C(c2ccc(OC)cc2)CC1c1ccco1 (centres undefined) -0.2%, Cc1cc(Nc2cccc(C)c2C)n2ncnc2n1 1.4%, O=C(c1ccccc1)c1ccc2nc(N3CCCCC3)c3nncn3c2c1 3.43%, Cc1nnc(SCCCn2c(N3CCCCC3)nc3c2c(=O)[nH]c(=O)n3C)s1 -3.02%, O=C1c2ccncc2C(=O)N1C1CCCCC1 -0.82%, O=C(NCCCN1CCN(Cc2ccccc2)CC1)C1CCN(S(=O)(=O)N2CCCC2)CC1 -1.86%, COc1ccc(Cn2nnc3c(=O)[nH]c(C4CCN(C(=O)c5ccccc5Cl)CC4)nc32)cc1 -0.42%, O=C(Cc1nn[nH]n1)NCCC1=CCCCC1 3.56%, O=C(c1ccc2c(c1)N(Cc1ccc(F)cc1)C(=O)CS2)N1CCOCC1 3.05%, O=C(Nc1nsc(-c2ccccc2)n1)c1ccncc1 -0.11%, Cc1cc(=O)n2nc(N3CCCC(C(=O)NCCC4=CCCCC4)C3)sc2n1 (centres undefined) -1.75%, Cn1c(COc2ccc(Cl)cc2)nc2ccccc2c1=O -1.78%, CCOC(=O)N1CCN(C(=O)c2n[nH]c(=O)c3ccccc23)CC1 -0.81%, CCOC(=O)c1nnn(CC(=O)Nc2cccc(F)c2)c1C(=O)OCC -0.09%, Cc1ccc(NC(=O)C2CC(c3ccc(F)cc3)=NO2)cc1 (centres undefined) 0.38%, CCOC(=O)Cc1csc(NC(=O)CN(C)S(=O)(=O)c2ccc3c(c2)CCC(=O)N3)n1 0.365%, Cc1nonc1NC(=O)c1ccccc1Br -2.02%, Brc1cnc(N2CCCC2)nc1N1CCCCC1 -0.98%, CCOC(=O)C1CCCN(C(=O)Cn2ncc3c(=O)oc4ccc(C)cc4c32)C1 (centres undefined) -1.55%, O=C(CN1CCN(C(=O)c2cccc(F)c2)CC1)Nc1ccccc1F 2.43%, CCOCC(=O)Nc1sc2c(c1C(=O)OCC)CCCC2 1.13%, Cc1cccc2c1N(CC(=O)OC(C)C)C(=O)C2=O 1.8%, CCc1nnc(NC(=O)CCC(=O)O)s1 -0.71%, Nc1nc(SCCOc2ccccc2)n[nH]1 1.41%, COc1ccc(OC)c(NC(=O)CC(Cc2ccccc2OC)C(=O)O)c1 (centres undefined) -1.04%, Fc1ccccc1C(c1nnnn1Cc1ccc2c(c1)OCO2)N1CCN(Cc2ccccc2)CC1 (centres undefined) -0.69%, O=C(CCCCn1c(=O)[nH]c2ccccc2c1=O)NCc1ccc2c(c1)OCO2 1.45%, Cn1c(C(=O)NCCN2CCc3ccccc3C2)cc2c(=O)[nH]c3ccccc3c21 -0.79%, CCOC(=O)N1CCC(NC(=O)CN2C(=O)COc3ccc(C(C)(C)C)cc32)CC1 -0.61%, COCCn1c(CN(Cc2ccccc2)Cc2ccccc2)nc2c1c(=O)n(C)c(=O)n2C 0.04%, COc1cc(C2C(C(=O)Nc3ccccc3OC)=C(C)Nc3ncnn32)ccc1O (centres undefined) -1.23%, O=C(CN1C(=O)COc2ccccc21)NCCN1CCc2ccccc2C1 -0.95%, COc1ccc(CCNC(=O)CCCCn2c(=O)[nH]c3ccccc3c2=O)cc1OC -2.22%, CC12COC3(C(=O)Nc4ccc(Cl)cn4)CC1CCC32C (centres undefined) 0.35%, CCCCC(=O)Nc1cc(C)c2c(=O)oc3ccccc3c2n1 -3.04%, CCOc1ccc(N(CC(=O)NCc2ccc(OC)cc2)S(=O)(=O)c2c(C)noc2C)cc1 -1.57%

Inhibition of disassembly, active:
Fc1ccc2nc(Nc3nc4c(s3)CCCC4)sc2c1 96.9%
